This passage reports outcome and AC50 results from PubChem BioAssay (EPA / NIEHS).

Read-out in test [1]: Vascular endothelial growth factor receptor 2 (Homo sapiens) (UniProt P35968)
Nature of the test: BSK_4H_VEGFRII: BioMAP Diversity Plus: 4H Assay for Vascular endothelial growth factor receptor 2 (VEGFR2) Biomarker Activity (AID 2283031).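 As to AC50: cell-surface VEGFR2 protein level quantified by ELISA.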 Conditions: primary human endothelial cells (HUVEC); actives raise or lower the signal. The procedure, abridged: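 Primary human umbilical vein endothelial cells in the BioMAP 4H system were dosed with test chemical, and 24 h later VEGFRII was measured by ELISA. Activity was fitted bidirectionally against DMSO as negative control and baseline.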

Read-out in test [2]: Human Leukocyte Antigen - DR isotype (HLADR), HLA-DRA (gene 3122)
Briefly: BSK_BE3C_HLADR: BioMAP Diversity Plus: BE3C Assay for Human Leukocyte Antigen - DR isotype (HLADR) Biomarker Activity (AID 2283032). Particulars: primary human bronchial epithelial cells; actives raise or lower the signal. The procedure, abridged: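 Signal came from an ELISA for HLA-DR in human bronchial epithelial primary cells harvested 24 h after treatment; gain- and loss-of-signal fitting used DMSO controls as reference.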

Read-out in test [3]: Vascular cell adhesion molecule 1 (VCAM1), VCAM1 (gene 7412)
Nature of the test: BSK_4H_VCAM1: BioMAP Diversity Plus: 4H Assay for Vascular cell adhesion molecule 1 (VCAM1) Biomarker Activity (AID 2283033).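 As to outcome: cell-surface VCAM-1 protein measured by ELISA.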 Particulars: primary human endothelial cells (HUVEC); actives raise or lower the signal. The procedure, abridged:
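Endpoint derived from bidirectional fitting against DMSO controls of VCAM-1 ELISA signal in umbilical vein endothelial cells sampled at 24 h following treatment.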

Read-out in test [4]: Monokine induced gamma interferon (MIG), CXCL9 (gene 4283)
Nature of the test: BSK_BE3C_MIG: BioMAP Diversity Plus: BE3C Assay for Monokine induced gamma interferon (MIG) Biomarker Activity (AID 2283035).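 As to outcome: MIG protein measured by ELISA in BE3C cultures after 24 h of dosing.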 Conditions: primary human bronchial epithelial cells; actives raise or lower the signal. The procedure, abridged: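 MIG level was determined by ELISA after 24 h chemical treatment of primary human bronchial epithelial cells. Values were fitted bidirectionally with DMSO as the negative control and activity baseline.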

Read-out in test [5]: Transforming growth factor beta 1 (TGFb1), TGFB1 (gene 7040)
Briefly: BSK_BE3C_TGFb1: BioMAP Diversity Plus: BE3C Assay for Transforming growth factor beta 1 (TGFb1) Biomarker Activity (AID 2283036;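 as to outcome: TGF-b1 protein level measured by ELISA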). Particulars: primary human bronchial epithelial cells; actives raise or lower the signal. The procedure, abridged: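 In this human primary bronchial epithelial system, an ELISA quantified TGF-b1 one day after dosing. Endpoint changes in either direction were fitted relative to DMSO.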

Read-out in test [6]: Plasminogen activator inhibitor-1 (PAI1), SERPINE1 (gene 5054)
Briefly: BSK_BE3C_PAI1: BioMAP Diversity Plus: BE3C Assay for Plasminogen activator inhibitor-1 (PAI1) Biomarker Activity (AID 2283037). Conditions: primary human bronchial epithelial cells; actives raise or lower the signal. The procedure, abridged:
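PAI-1 biomarker levels in treated human bronchial epithelial cells are determined by ELISA at 24 h. Both increases and decreases relative to DMSO are fitted.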

Read-out in test [7]: urokinase plasminogen activator (uPA), PLAU (gene 5328)
Nature of the test: BSK_BE3C_uPA: BioMAP Diversity Plus: BE3C Assay for urokinase plasminogen activator (uPA) Biomarker Activity (AID 2283038).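 As to outcome: uPA protein level quantified by ELISA in cell cultures; uPA read one day after compound addition.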 Particulars: primary human bronchial epithelial cells; actives raise or lower the signal. The procedure, abridged:
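Human primary bronchial epithelial cells were exposed to chemical for 24 h, then uPA levels were measured by ELISA. Responses were fitted bidirectionally against DMSO as negative control and baseline. Parallel SRB staining of total protein gauged overt cytotoxicity.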

Read-out in test [8]: Urokinase-type plasminogen activator receptor (uPAR), PLAUR (gene 5329)
Nature of the test: BSK_BE3C_uPAR: BioMAP Diversity Plus: BE3C Assay for Urokinase-type plasminogen activator receptor (uPAR) Biomarker Activity (AID 2283039).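 As to outcome: cells exposed to compound for one day before measurement.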 Particulars: primary human bronchial epithelial cells; actives raise or lower the signal. The procedure, abridged: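 A uPAR ELISA serves as the readout, taken 24 h after treating primary human bronchial epithelial cells. Responses in either direction are fitted against DMSO, which defines baseline activity.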

Read-out in test [9]: Interleukin-6 (IL6), IL6 (gene 3569)
Briefly: BSK_CASM3C_IL6: BioMAP Diversity Plus: CASM3C Assay for Interleukin-6 (IL6) Biomarker Activity for (AID 2283040). Conditions: primary human coronary artery smooth muscle cells; actives raise or lower the signal.

Read-out in test [10]: Tissue plasminogen activator (tPA), PLAT (gene 5327)
Nature of the test: BSK_BE3C_tPA: BioMAP Diversity Plus: BE3C Assay for Tissue plasminogen activator (tPA) Biomarker Activity (AID 2283041).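 As to outcome: tPA level quantified by ELISA one day after compound addition.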 Particulars: primary human bronchial epithelial cells; actives raise or lower the signal. The procedure, abridged:
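Bidirectional curve fitting relative to DMSO defined activity, with tPA detected by ELISA in chemically treated human bronchial epithelial primary cells at 24 hours.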

Read-out in test [11]: Interleukin-8 (IL8), CXCL8 (gene 3576)
Briefly: BSK_CASM3C_IL8: BioMAP Diversity Plus: CASM3C Assay for Interleukin-8 (IL8) Biomarker Activity (AID 2283042).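 Also: IL-8 protein level quantified by ELISA.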 Particulars: primary human coronary artery smooth muscle cells; actives raise or lower the signal.

Read-out in test [12]: Human Leukocyte Antigen - DR isotype (HLADR), HLA-DRA (gene 3122)
Nature of the test: BSK_CASM3C_HLADR: BioMAP Diversity Plus: CASM3C Assay for Human Leukocyte Antigen - DR isotype (HLADR) Biomarker Activity (AID 2283043).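 Also: cell-surface HLA-DR protein level quantified by ELISA.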 Particulars: primary human coronary artery smooth muscle cells; actives raise or lower the signal.

Read-out in test [13]: Macrophage colony-stimulating factor (MCSF), CSF1 (gene 1435)
Briefly: BSK_CASM3C_MCSF: BioMAP Diversity Plus: CASM3C Assay for Macrophage colony-stimulating factor (MCSF) Biomarker Activity (AID 2283044).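 Also: M-CSF protein amount quantified by ELISA after 24 h exposure.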 Conditions: primary human coronary artery smooth muscle cells; actives raise or lower the signal.

Read-out in test [14]: Low-density lipoprotein receptor (LDLR), LDLR (gene 3949)
Briefly: BSK_CASM3C_LDLR: BioMAP Diversity Plus: CASM3C Assay for Low-density lipoprotein receptor (LDLR) Biomarker Activity (AID 2283045).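 Also: LDLR protein level on the cell surface quantified by ELISA.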 Conditions: primary human coronary artery smooth muscle cells; actives raise or lower the signal.

Read-out in test [15]: Monocyte Chemoattractant Protein-1 (MCP1), CCL2 (gene 6347)
Briefly: BSK_CASM3C_MCP1: BioMAP Diversity Plus: CASM3C Assay for Monocyte Chemoattractant Protein-1 (MCP1) Biomarker Activity (AID 2283046).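 Also: MCP-1 level quantified by ELISA 24 h after dosing.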 Conditions: primary human coronary artery smooth muscle cells; actives raise or lower the signal.

Test [16] can be described thus: BSK_CASM3C_Proliferation: Cell Proliferation Assessment in the BioMAP Diversity Plus: CASM3C Assay (AID 2283047).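 Also: sulforhodamine B total protein stain as relative cell number at 560 nm; sub-confluent cells exposed 48 h before staining; fitted both ways against DMSO so gain or loss of cell number.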 Conditions: primary human coronary artery smooth muscle cells.
Read-out in test [17]: Monokine induced gamma interferon (MIG), CXCL9 (gene 4283)
Nature of the test: BSK_CASM3C_MIG: BioMAP Diversity Plus: CASM3C Assay for Monokine induced gamma interferon (MIG) Biomarker Activity (AID 2283048). Conditions: primary human coronary artery smooth muscle cells; actives raise or lower the signal.

Read-out in test [18]: serum amyloid A (SAA), SAA1 (gene 6288)
Briefly: BSK_CASM3C_SAA: BioMAP Diversity Plus: CASM3C Assay for serum amyloid A (SAA) Biomarker Activity (AID 2283049).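 Also: SAA protein level quantified by ELISA.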 Particulars: primary human coronary artery smooth muscle cells; actives raise or lower the signal.

Test [19] is described as follows: BSK_CASM3C_SRB: Viability Assessment in the BioMAP Diversity Plus: CASM3C Assay (AID 2283050).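 Also: total protein by SRB staining as cytotoxicity measure in parallel cultures.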 Particulars: primary human coronary artery smooth muscle cells.

Calls of active or inactive are those of the source. The calls were made as follows: active = hit-call score of the fitted dose curve at least 0.9, where 1 is the maximum; inactive = score below 0.9.

Regarding `CCCCOC(=O)CCCCCCCCC(=O)OCCCC`, the outcome in test [1], in test [2], in [3], in [4], in [5] and in test [6] was inactive. Besides, the outcome in [7], in [8], in [9], in test [10], in test [11] and in [12] was inactive. The result in test [13], in test [14], in test [15], in [16], in [17] and in test [18] was inactive. In addition, the outcome in test [19] was inactive.

For the compound `COCCOC[C@H](CC1(C(=O)NC2CCC(C(=O)O)CC2)CCCC1)C(=O)Oc1ccc2c(c1)CCC2` (stereo partly drawn), the result in test [1], in test [2], in test [3], in test [4], in [5] and in test [6] was inactive. For the same compound, the result in test [7], in test [8], in test [9], in test [10], in test [11] and in [12] was inactive. Besides, the result in test [13], in [14], in [15], in [16], in test [17] and in test [18] was inactive. Besides, in [19], the outcome was inactive.

With `Cc1nc(C)nc(N2C[C@@H](C)N(c3ccnc([C@@H](C)O)n3)[C@@H](C)C2)n1`, the outcome in test [1], in test [2], in test [3], in test [4], in [5] and in test [6] was inactive. For the same compound, the result in test [7], in test [8], in [9], in test [10], in [11] and in [12] was inactive. Besides, the outcome in [13], in test [14], in [15], in test [16], in test [17] and in test [18] was inactive. The result in test [19] was inactive.

For the compound `CNC(=O)[C@H]1O[C@@H](n2cnc3c(NCc4cc(Cl)ccc4OCc4cc(C)no4)ncnc32)[C@H](O)[C@@H]1N`, the outcome in test [1], in [2], in test [3], in test [4], in [5] and in test [6] was inactive. The result in test [7], in [8], in test [9], in [10], in test [11] and in [12] was inactive. Besides, the outcome in test [13], in test [14], in [15], in [16], in test [17] and in [18] was inactive. Further, the outcome in test [19] was inactive.

For the compound `CCCCCCCCCCCC(=O)OC`, the outcome in test [1], in [2], in test [3], in test [4], in test [5] and in [6] was inactive. Further, the result in test [7], in test [8], in [9], in [10], in test [11] and in test [12] was inactive. Moreover, the outcome in [13], in test [14], in [15], in test [16], in [17] and in [18] was inactive. The result in test [19] was inactive.

For the compound `O=C(O)CCCCC(=O)O`, the outcome in test [1], in [2], in test [3], in test [4], in [5] and in [6] was inactive. Also, the outcome in test [7], in test [8], in test [9], in test [10], in test [11] and in [12] was inactive. Besides, the outcome in test [13], in test [14], in test [15], in test [16], in [17] and in test [18] was inactive. The outcome in test [19] was inactive.

As to `CN[C@H]1CC[C@@H](c2ccc(Cl)c(Cl)c2)c2ccc(S(N)(=O)=O)cc21`, the AC50 in test [1] is 20 µM (active); in test [2], 31.4 µM (active); in [3], 17.3 µM (active); in test [4], 36.7 µM (active); in [5], 31.1 µM (active); in test [6], 32.5 µM (active). The half-maximal activity concentration (AC50) in test [7] is 31.1 µM (active); in test [8], 30.2 µM (active); in [9], 33.1 µM (active); in test [10], 13 µM (active); in [11], 35.3 µM (active); in test [12] it was 32.5 µM (active). Also, the AC50 in test [13] was 28.2 µM (active); in [14], 34.8 µM (active); in test [15], 30.4 µM (active); in test [16], 14.7 µM (active); in test [17] it was 31.2 µM (active); in test [18], 36 µM (active). For the same compound, the AC50 in test [19] is 31.3 µM (active).
